An excerpt weighted towards active compounds, which were near 2.3% of everything screened.
PDI inh – inhibitors of human PDI, primary screen, biochemical, turbidity, single point, plate reader; inhibition, % at 10 µM; PDI insulin aggregation turbidity, A650, 90 min; 0.052% of 350,000 active; Protein disulfide-isomerase (Homo sapiens), P07237;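 active means mean inhibition across replicates of 30% or more, whatever share of single replicates reach that level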
Rtt109 HAT inh – inhibitors of C. albicans Rtt109/Vps75 HAT, primary screen, biochemical, ThioGlo CoA-SH fluorescence, plate reader | purified Rtt109/Vps75, 4 h | 0.16% of 330,000 active | inhibition, % at 34.9 µM;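 active means inhibition of at least 50% in every replicate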
ERp5 inh – inhibitors of ERp5-driven insulin aggregation, primary screen, biochemical, turbidity, absorbance 650 nm, single point. 90 min. inhibition, % at 9.99 µM. 0.05% of 350,000 active;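 active means mean replicate inhibition above about 25%, with every replicate also reaching it, limit read from the data, passing the limit was not always enough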
Target sequence (Q15084 whole entry, looked up): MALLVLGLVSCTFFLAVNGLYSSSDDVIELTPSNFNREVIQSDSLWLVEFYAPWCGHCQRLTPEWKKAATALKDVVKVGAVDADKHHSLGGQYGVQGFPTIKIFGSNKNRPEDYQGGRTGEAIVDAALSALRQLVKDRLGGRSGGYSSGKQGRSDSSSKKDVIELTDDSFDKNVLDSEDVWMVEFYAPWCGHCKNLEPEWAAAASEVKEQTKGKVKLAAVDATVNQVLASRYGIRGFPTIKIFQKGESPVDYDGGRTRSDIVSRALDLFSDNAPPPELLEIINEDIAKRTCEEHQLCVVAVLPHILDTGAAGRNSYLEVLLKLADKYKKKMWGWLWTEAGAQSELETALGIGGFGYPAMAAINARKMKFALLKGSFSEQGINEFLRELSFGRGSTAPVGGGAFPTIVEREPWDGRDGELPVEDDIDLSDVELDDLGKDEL
DENV2 CPE rescue – inhibitors of DENV2 cytopathic effect, primary screen, cell-based, plate reader, single concentration; DENV2-infected cells, cytopathic effect rescue; CPE inhibition, % at 9.99 µM; 1.7% of 350,000 active; in the data active means CPE inhibition above about 20%, passing the limit was not always enough; tested in BHK-21 cells;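 further: 0% = median of neutral control wells and 100% = median of positive control wells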
SIRT5 inh – SIRT5 desuccinylase inhibitors, primary screen, biochemical, fluorescence imaging, single point, set 5; 1.1% of 330,000 active; NAD-dependent protein deacylase sirtuin-5, mitochondrial (Homo sapiens), Q9NXA8; inhibition, % at 15 µM; Purified SirT5, succinyl-peptide AMC, trypsin-coupled fluorescence; AID 652115, 2013; in the data active means inhibition above about 15%
* hit, by the source's call; ? = inconclusive; nt = no result shown; ! = not confirmed by another sample.

SMILES	PDI inh	Rtt109 HAT inh	ERp5 inh	DENV2 CPE rescue	SIRT5 inh
O=C(Cc1ccccn1)N[C@@H]1CC[C@H](CCn2cc(-c3cccnc3)nn2)O[C@H]1CO	nt	nt	-2	0	2
CCC(C)(C)NC(=O)Cn1c(=O)oc2cc(S(=O)(=O)N3CC(C)CC(C)C3)ccc21 (configuration not stated)	9	-28	-7	1	-2
Cc1ccc(S(=O)(=O)N(C)C[C@H]2Oc3ccc(NC(=O)Nc4ccc(F)cc4)cc3CC(=O)N([C@H](C)CO)C[C@@H]2C)cc1	nt	nt	2	80*	4
Cc1ccccc1S(=O)(=O)N[C@@H]1CC[C@H](CCn2cc(-c3ccccc3)nn2)O[C@@H]1CO	nt	nt	1	21*	2
O=C(c1cc2nc(-c3ccccc3)cc(C(F)(F)F)n2n1)N1CCCC1	12	26	4	nt	21*
CC(C)c1ccccc1OCCCCN1CCCCC1	-1	1	0	30*	-2
C[C@@H]1CN([C@H](C)CO)C(=O)c2cccc(N(C)C)c2O[C@H]1CN(C)C	nt	nt	1	3	-1
C[C@H]1CN([C@@H](C)CO)C(=O)Cc2cc(NS(=O)(=O)c3ccccc3)ccc2O[C@H]1CN(C)Cc1ccc(Oc2ccccc2)cc1	nt	nt	1	?	4
Cc1ccc(S(=O)(=O)Nc2ccc3c(c2)C(=O)N([C@H](C)CO)C[C@@H](C)[C@H](CN(C)S(=O)(=O)c2ccc(C)cc2)O3)cc1	nt	nt	-1	18	3
COCC(=O)Nc1ccc2c(c1)C(=O)N(C)C[C@@H](OC)[C@@H](C)CN(CC1CCCCC1)[C@H](C)CO2	nt	nt	0	-6	0
COc1ccc(NC(=O)Nc2ccc3c(c2)C(=O)N([C@@H](C)CO)C[C@@H](C)[C@@H](CN(C)C(=O)Nc2ccc(OC)cc2)O3)cc1	nt	nt	-2	26*	1
C[C@@H]1CCCCO[C@H](CN(C)S(=O)(=O)c2ccccc2)[C@@H](C)CN([C@@H](C)CO)C(=O)c2cc(NS(=O)(=O)c3ccc(F)cc3)ccc2O1	nt	nt	14	25*	6
O=C(C[C@@H]1CC[C@H]2[C@@H](COC[C@H](O)CN2C(=O)Nc2cccc(Cl)c2)O1)N1CCCCC1	nt	nt	0	-3	-2
O=C(CCCN1C(=O)/C(=C/c2ccccc2)SC1=S)Nc1ccc(C(=O)O)c(O)c1	0	11	-5	-3	46*
Cc1ccc(C(=O)Nc2ccc3c(c2)OCO3)cc1Cl	-8	-9	14	-9	-5
COc1ccc(S(=O)(=O)N2CC[C@H]3[C@H](CO)Nc4ccc(C#Cc5ccccc5OC)cc4[C@H]32)cc1	nt	nt	1	-8	nt
COCC(=O)Nc1ccc2c(c1)C(=O)N(C)C[C@H](OC)[C@H](C)CN(C(=O)NC(C)C)[C@H](C)CO2	nt	nt	-5	4	-3
CCNC(=O)[C@@H]1[C@@H](CO)[C@@H]2Cn3c(ccc(-c4cccc(OC)c4)c3=O)[C@@H]2N1C(=O)NC(C)C	nt	nt	-6	7	nt
COc1cccc(NC(=O)N2CC(=O)N3[C@H](CO)[C@@H](c4ccc(C#CCC5CCCC5)cc4)[C@H]3C2)c1	nt	nt	-2	2	22*
C[C@@H]1CN([C@H](C)CO)C(=O)Cc2cc(NC(=O)C3CCCCC3)ccc2O[C@@H]1CN(C)Cc1ccc(-c2ccccc2)cc1	nt	nt	-4	9	102*
CNC[C@H]1Oc2cc(-c3ccncc3)ccc2S(=O)(=O)N([C@@H](C)CO)C[C@H]1C	nt	nt	5	0	-4
Fc1ccc(-c2nc3ccc(Cl)cn3c2Cc2ccsc2)cc1	nt	nt	4	-12	28*
COc1ccc(NC(=O)C2CCC2)cc1S(=O)(=O)Nc1cc(C)ccc1Br	13	1	2	7	nt
CN(Cc1cn(Cc2ccccc2)nn1)C1CN(Cc2cn(Cc3ccccc3)nn2)S(=O)(=O)C1 (configuration not stated)	nt	nt	-5	-7	-1
Nn1c(C2CCC2)nc2cc(Cl)ccc2c1=O	-21	12	0	3	18*
SMILES	PDI inh	Rtt109 HAT inh	ERp5 inh	DENV2 CPE rescue	SIRT5 inh
O=C(Nc1ccccc1)C1CCCN1C(=O)Nc1ccccc1[N+](=O)[O-] (configuration not stated)	0	-1	1	nt	-1
C[C@H](O)C#Cc1cnc2c(c1)C(=O)N([C@H](C)CO)C[C@@H](C)[C@H](CN(C)C(=O)Cc1ccncc1)O2	nt	nt	-6	3	-4
C[C@@H]1CN([C@H](C)CO)C(=O)Cc2cc(NC(=O)CCCCCC(=O)Nc3ccccc3N)ccc2O[C@H]1CN(C)Cc1ccc(Oc2ccccc2)cc1	nt	nt	2	2	15*
COc1ccc(-n2cnc3scc(-c4ccc(OC)c(OC)c4)c3c2=O)cc1	-4	62*	2	nt	-2
C[C@@H]1CN([C@H](C)CO)S(=O)(=O)c2ccc(C#Cc3ccc(F)cc3)cc2O[C@@H]1CN(C)C(=O)CN(C)C	nt	nt	1	-2	1
CCOC(=O)C1=C(CS(=O)(=O)c2ccc(C)cc2)NC(=O)NC1c1cc(OC)c(O)c(OC)c1 (configuration not stated)	5	4	-3	37*	-7
COc1ccc2c3c([nH]c2c1)[C@H](CO)N(C(=O)c1cnccn1)CC31CCN(S(C)(=O)=O)CC1	nt	nt	-3	68*	-5
C[C@@H]1CCCCO[C@@H](CN(C)C(=O)Nc2cccc3ccccc23)[C@H](C)CN([C@@H](C)CO)C(=O)c2cc(NS(=O)(=O)c3cn(C)cn3)ccc2O1	nt	nt	nt	21*	nt
COc1ccc(NC(=O)N(C)C[C@H]2Oc3c(NC(=O)c4cnccn4)cccc3C(=O)N([C@H](C)CO)C[C@@H]2C)cc1	nt	nt	3	-10	-1
CO[C@@H]1CN(C)C(=O)c2ccc(NC(=O)NC(C)C)cc2OC[C@@H](C)N(CCC(F)(F)F)C[C@@H]1C	nt	nt	-4	33*	7
O=S(=O)(c1ccccc1)N1C[C@@H]2N[C@H](C1)C2c1ccc(-c2ccc(F)cc2)cc1 (some centres not stated)	nt	nt	15	6	-1
O=C(Nc1ccccc1)C1=C[C@@H](c2ccc(C(F)(F)F)cc2)C[C@@H](OCCCCO)O1	-3	-13	5	46*!	2
O=C(O)C[C@@H]1C[C@H]2c3cc(NC(=O)Cc4ccncc4)ccc3O[C@H]2[C@H](CO)O1	nt	nt	0	18	2
COc1ccc(CN(C)C[C@H]2Oc3ccc(NS(=O)(=O)c4c(C)noc4C)cc3C(=O)N([C@H](C)CO)C[C@H]2C)cc1	nt	nt	1	29*	11
COc1ccc2c3c([nH]c2c1)[C@@H](CO)N(Cc1ccccc1Cl)CC31CN(C(=O)C2CC2)C1	nt	nt	-5	23*	-2

Bioassay records as filed in PubChem.
